Measurements from PubChem BioAssay AID686921 (National Center for Advancing Translational Sciences (NCATS), 2013).
Calls of active or inactive are those of the source. The call rests on the fitted dose curve; in most records, active means well fitted curve in the direction sought with a large enough effect; inconclusive means small, poorly fitted or top-dose-only effect, or another doubt; inactive means no such curve, though single readings can be large or run the other way.

Assay: qHTS screen for inhibitors of ELG1-dependent DNA repair in human embryonic kidney (HEK293T) cells expressing luciferase-tagged ELG1: 5FU Viability Assay for probe SAR
Conditions: HEK293T ELG1-luc, CellTiter-Glo viability, 16 h; series mostly up to 46.1 µM
Excerpt: Cancer cells divide rapidly compared to normal cells in the body. During cell division, cancer cells need to duplicate their genome by DNA replication. The failure of genome duplication leads to cancer cells' death. Therefore, inhibitors of DNA replication could specifically kill cancer cells. Based on this concept, many chemotherapeutic agents were developed and have been used to treat cancer patients. However, there are a limited number of agents available in the clinical setting, and some of those that do exist have low efficacy and severe side effects. Therefore, if we can find the compounds that effectively block DNA replication either by directly damaging DNA or by inhibiting other cellular mechanisms, the options for cancer treatment will be broadened. With this in mind, we developed a quantitative high-throughput ELG1-luciferase reporter gene assay. Small molecules that specifically block ELG1 function in response to DNA damage can be identified by monitoring the suppression of luciferase activity. Since ELG1 defines a pathway for repairing DNA damage, agents blocking ELG1 function can be used to sensitize cancer cells to chemotherapeutic agents whose mechanism of action involves the induction of DNA damage. Cytotoxicity of the active compounds in the ELG1 qHTS assay (AID 493107) was assessed using the CellTiter-Glo Luminescent Cell Viability Assay kit (Promega, USA). CellTiter-Glo measures the intracellular ATP present in metabolically active cells using Ultra-Glo as the luciferase to detect ATP levels. In brief, the luciferase in the buffer catalyzes the oxidation of luciferin to oxyluciferin and light which is dependent on ATP. […] DMSO and wells with media alone were used as positive and negative controls, respectively. Inactivity to this assay is the desirable outcome. NIH Molecular Libraries Probe Production Network [MLPCN] NIH Chemical Genomics Center [NCGC] MLPCN Grant: R03 MH092164 Assay Provider: Kyungjae Myung, NHGRI, NIH
ELG1-luc HEK293T cells will be seeded in 1536-well plates at a density of 2,000 cells/well. Approximately 5 hours after plating, compounds will be added to the plate by pin tool transfer and 5-fluorouridine will be added by FRD dispenser (final concentration of 5-fluorouridine =10 µM). 16 hours following the addition of the compounds, cell viability will be measured using CellTiter Glo.

Row | Structure (SMILES) | outcome
1 | COc1cc(Nc2nc(-c3ccncc3)nc3ccccc23)ccc1N1CCN(C)CC1 | inactive
2 | Fc1ccc(-c2ccc(Nc3nc(-c4ccncc4)nc4ccccc34)cc2F)cc1 | inactive
3 | COc1ccc(Nc2nc(-c3ccncc3)nc3ccccc23)cc1F | inactive
4 | Fc1cc(Nc2nc(-c3ccncc3)nc3ccccc23)ccc1-c1ccc(F)c(F)c1F | inactive
5 | Fc1cccc(-c2ccc(Nc3nc(-c4ccncc4)nc4ccccc34)cc2F)c1 | inactive
6 | Fc1cc(Nc2nc(-c3ccncc3)nc3ccccc23)ccc1-c1cccnc1 | inactive
7 | Cc1ccc(Nc2nc(-c3ccncc3)nc3ccccc23)cc1F | inactive
8 | Cc1noc(C)c1-c1ccc(Nc2nc(-c3ccncc3)nc3ccccc23)cc1F | inactive
9 | Fc1ccc(Nc2nc(-c3ccnc(C(F)(F)F)c3)nc3ccccc23)cc1F | inactive
10 | Cc1cc(-c2nc(Nc3ccc(F)c(F)c3)c3ccccc3n2)ccn1 | inactive
11 | Fc1ccc(Nc2nc(-c3ccnc(N4CCCCC4)c3)nc3ccccc23)cc1F | inactive
12 | N#Cc1cc(-c2nc(Nc3ccc(F)c(F)c3)c3ccccc3n2)ccn1 | inactive
13 | Fc1cc(Nc2nc(-c3ccncc3)nc3ccccc23)ccc1-c1cc(F)c(F)c(F)c1 | inactive
14 | Fc1cccc(Nc2nc(-c3ccncc3)nc3ccccc23)c1 | inactive
15 | Fc1cc(Nc2nc(-c3ccncc3)nc3ccccc23)ccc1-c1cncnc1 | inactive
16 | Fc1cc(Nc2nc(-c3ccncc3)nc3ccccc23)ccc1OCC(F)(F)F | inactive
17 | COc1ccc(-n2c(C)c(C(C)=O)c3ccccc32)cc1 | inactive
18 | Fc1ccc(Nc2nc(-c3ccncc3)nc3ccccc23)cc1F | inactive
19 | Fc1cc(Nc2nc(-c3ccncc3)nc3ccccc23)ccc1-c1cccc(OC(F)F)c1 | inactive
20 | Fc1cc(Nc2nc(-c3ccncc3)nc3ccccc23)ccc1-c1ccnc(C(F)(F)F)c1 | inactive
21 | Fc1cc(Nc2nc(-c3ccncc3)nc3ccccc23)ccc1OC(F)(F)F | inactive
22 | COc1ccc(-c2ccc(Nc3nc(-c4ccncc4)nc4ccccc34)cc2F)cc1F | inactive
23 | c1ccc2c(Nc3ccn[nH]3)nc(-c3ccncc3)nc2c1 | inactive
